High-throughput results (PubChem BioAssay)
TRHR enhancer = qHTS for Small Molecule Agonists and Allosteric Enhancers of Human TRH Receptor: Primary Screen for Enhancers | TRHR cells, fluo-8 calcium fluorescence, EC20 TRH enhancement | enhancement, % at 2 µM | actives 0.66% (n = 360,000); in the data active = enhancement above about 30%
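Enhancer read-out: after compound pinning and an initial kinetic agonist-mode read, an EC20 of TRH (10 nM final) was injected and fluo-8 calcium signal (Ex 480/Em 530) followed at 1 s/cycle for 100 cycles in TRHR-expressing cells.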
D1 ag = Allosteric Agonists of the Human D1 Dopamine Receptor: qHTS; actives 1% (n = 360,000); D(1A) dopamine receptor (Homo sapiens), P21728; HEK293 T-REx D1 cells, calcium flux, agonist mode; activation, % at 2 µM
Target sequence (P21728 whole entry, looked up): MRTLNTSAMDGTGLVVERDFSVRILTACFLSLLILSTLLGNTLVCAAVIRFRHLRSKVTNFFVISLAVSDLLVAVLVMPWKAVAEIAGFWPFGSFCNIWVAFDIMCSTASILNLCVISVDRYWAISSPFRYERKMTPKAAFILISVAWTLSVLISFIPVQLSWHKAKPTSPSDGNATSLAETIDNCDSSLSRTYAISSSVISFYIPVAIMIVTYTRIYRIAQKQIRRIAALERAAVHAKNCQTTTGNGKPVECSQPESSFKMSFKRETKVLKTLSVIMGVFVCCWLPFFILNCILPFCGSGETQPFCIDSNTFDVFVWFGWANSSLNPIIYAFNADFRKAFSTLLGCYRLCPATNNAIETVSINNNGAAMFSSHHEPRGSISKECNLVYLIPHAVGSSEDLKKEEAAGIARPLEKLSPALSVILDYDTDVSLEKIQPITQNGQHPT
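Tetracycline-induced HEK293 TREx D1 cells, force-coupled to calcium signalling, were dye-loaded with a no-wash calcium kit. Compound was pin-added after a 10 s baseline. Fluorescence was read kinetically at 1 cycle/s for 180 s, with calcium rises flagged as agonism.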
D1 antag = Antagonist of Human D 1 Dopamine Receptor: qHTS | activity change, negative = inhibition, % at 10 µM | HEK293 TREx D1 cells, calcium flux, dopamine EC80; hits give low values | actives 3.2% (n = 360,000); in the data active = activity change below about -30%
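Antagonism measured as reduced calcium response to an EC80 dopamine addition following 180 s compound pre-read; cells were inducible HEK293 Trex D1 plated overnight at 30 C, read kinetically at 1 cycle/sec.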
TRHR agonist = qHTS for Small Molecule Agonists and Allosteric Enhancers of Human TRH Receptor: Primary Screen for Agonists; Thyrotropin-releasing hormone receptor (Homo sapiens), P34981; TRHR cells, calcium flux fluo-8, FDSS agonist mode; activation, % at 2 µM; actives 0.18% (n = 360,000); AID 493084, 2011
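Read-out: compound-evoked intracellular calcium rise in TRHR cells, fluo-8 dye, kinetic FDSS fluorescence at 1 s/cycle following a 10-cycle baseline. Cells cultured overnight before dye loading (30 min–1.5 h, RT).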
D1 potentiator = Potentiators of Human D1 Dopamine Receptor: qHTS; D(1A) dopamine receptor (Homo sapiens), P21728; HEK293 TREx D1 cells, calcium flux, dopamine EC20 potentiation; potentiation, % at 10 µM; actives 0.036% (n = 360,000); AID 504651, 2011; in the data active = potentiation above about 30%
Each line names hits and unclear results; the compound was inactive in the other large screens; ! = not active in a repeat. Rows were chosen to be rich in hits. Some 4.6% of all compounds tested hit in one or more screens of this group. Rule as the data show it, unless noted: active = activation above about 30%; inactive = the rest.

Cc1cccc(N(C)S(=O)(=O)c2ccc(-c3cc(C)no3)s2)c1	D1 ag 33!
Cc1cccc(N2C(=O)c3cccc4c(N)ccc(c34)C2=O)c1	D1 ag 576, TRHR agonist 132
COc1ccc(-c2c(C)nn3c4c(cnc23)C(=O)CC(c2ccc(C)cc2)C4)cc1 (stereo not drawn)	none
COc1cc(CNC2CCCC2)c(Br)cc1OC1CCCC1	D1 antag -30
Cc1ccc(CNC(=O)c2ccc(Cn3c(SCc4ccc(F)cc4)nc4cccnc43)cc2)o1	none
COC(=O)c1cc(OC)c(OC)cc1NC(=S)NC(=O)c1ccco1	D1 antag -37.5
CCCn1c(N)c(N2CCCCC2)c(=O)n(CC(=O)Nc2ccc(OC(F)(F)F)cc2)c1=O	D1 antag -30
CCc1ccc(CNC(=O)CSCc2cnn(-c3ccccc3)c2-n2cccc2)cc1	none
CNC(=S)SCCOc1ccc(C)cc1	D1 antag -91.4
OC(CN1CCN(c2ccccn2)CC1)Cn1c2ccc(Cl)cc2c2cc(Cl)ccc21 (stereo not drawn)	none
Cc1ccc(OCC(=O)NCC(=O)OCc2cc(=O)n3nc(CC(C)C)sc3n2)cc1	D1 antag -36.4
Cc1ccc(NC(=O)CN(C)C(=O)COC(=O)CNS(=O)(=O)c2ccc(Br)cc2Cl)cc1	D1 antag -34
CCCn1c(=O)c2ccccc2n2c(SC(C)C(N)=O)nnc12 (stereo not drawn)	none
COc1ccccc1-c1nnc(SC/C(O)=C(\C#N)c2nc3ccccc3[nH]2)n1C1CCCCC1	D1 antag -34.3
Cc1cccc(C)c1OCCN1C(=O)NC(C)(c2ccccc2)C1=O (stereo not drawn)	TRHR enhancer 40
Cc1ccc(CC(NC(=O)c2ccccc2)C(=O)NCC(=O)O)cc1 (stereo not drawn)	TRHR enhancer 35
CCCC12CN3CC(C)(CN(C1)C3c1cn(C)c3ccccc13)C2=O (stereo not drawn)	none
CCOc1ccccc1-n1nnc(-c2nc(-c3ccccc3)no2)c1N	none
O=C1/C(=C/C=C/c2ccco2)SC(=S)N1c1ccc(O)cc1	none
O=C(O/N=C1/CCCc2occc21)c1ccc(Cl)cc1Cl	D1 antag -33
CCOC(=O)Cc1csc(NC(=O)CSc2ncnc3c2cnn3-c2ccccc2Cl)n1	D1 antag -77.6
CCC(CC)c1nn2c(=O)cc(COc3ccc(NC(=O)c4ccccc4C)cc3)nc2s1	none
Fc1ccc(-c2cc(C(F)(F)F)nc(NCc3ccccc3)n2)cc1	D1 ag 36
O=C(NCC(c1ccco1)N1CCCCC1)c1ccc(NS(=O)(=O)c2ccc(F)cc2)cc1 (stereo not drawn)	none
CC(C)CNC(=O)COC(=O)c1n[nH]c2ccccc12	D1 antag -51
O=C(O)c1c(Cl)c(Cl)c(Cl)c(Cl)c1C(=O)N1CCCCCC1	none
O=C(NCC1CCCO1)c1ccc(S(=O)(=O)Nc2ccccc2F)cc1 (stereo not drawn)	D1 antag -37.6
CCOc1ccc(/C=C/c2nc3ccccc3n2S(=O)(=O)c2ccc(Br)cc2)cc1	none
CCOC(=O)c1ccc(NC(=O)CC2C(=O)N(c3cccc(OC)c3)C(=O)N2Cc2cccnc2)cc1 (stereo not drawn)	none
COc1ccc(C(=O)n2cc(C(=O)c3cc(C)ccc3O)cn2)cc1	none
COc1cc(CNCc2ccccn2)ccc1OCc1ccc(Cl)cc1	none
Fc1cccc(Cl)c1CSc1nnnn1-c1ccc2c(c1)OCO2	D1 antag -32
Cc1ccccc1CSc1nc(-c2cccc(F)c2)nc2c1Cc1c(CO)cnc(C)c1O2	none
CCCn1c(=N)n(CC(O)COc2cccc(C)c2)c2ccccc21 (stereo not drawn)	D1 ag 44.2
CN(C)c1ccc(CNC(=O)c2cc3ccccn3n2)cc1	none
COc1cccc(-n2c(SCC(N)=O)nc3c([nH]c4ccccc43)c2=O)c1	TRHR enhancer 37
O=C(Cc1cnn(-c2ccccc2)c1)c1ccc(O)c(O)c1O	none
CCOc1ccccc1CNC(=O)c1oc2c(c1C)-c1[nH]ncc1CC2	none
COC(=O)COc1ccc(S(=O)(=O)Nc2ccc3c(c2)OCCO3)cc1Cl	D1 antag -33
Cc1ccn2c(-c3csc(NCc4ccco4)n3)c(C)nc2c1	D1 antag -42
CC(=O)c1ccc(NC(=O)c2ccc3snnc3c2)cc1	none
COC(=O)c1sc(-c2ccc(C(C)(C)C)cc2)cc1NC(=O)COCC(=O)O	D1 ag 58.4, D1 antag -39.3
COc1ccc(Cl)cc1NC(=O)COC(=O)CC(C)(C)CC1=NS(=O)(=O)c2ccccc2N1	none
COc1cccc(CNC(=O)COCc2cc(-c3ccc4c(c3)OCO4)on2)c1	none
CCOC(=O)c1c(C)[nH]c(C)c1S(=O)(=O)NCC(=O)Nc1ccc(C)c(N(C)C)c1	none
Cc1cc(SCC(=O)Nc2ccc(O)cc2)n2nc(C)c(-c3ccccc3)c2n1	D1 antag -50
CCOc1cccc2sc(N(CCCN(C)C)C(=O)c3ccc(C(=O)c4ccccc4)cc3)nc12	D1 ag 42.6, D1 antag -32.9
Cc1noc(C)c1COc1ccc(C(=O)O)cc1	TRHR enhancer 32
O=C(NCc1ccccc1Cl)c1ccc(CSCc2ccccc2Cl)o1	none
CN(c1ccc(OCC(=O)OCC(=O)Nc2ccc(Br)cc2)cc1)S(=O)(=O)c1cccs1	none
Cc1cccc(OCCn2c(-c3ccc(Cl)cc3)nc3ccccc3c2=O)c1C	none
CC1(C)CC(=NO)CC(C)(C)N1	D1 antag -32
COCCNC(=S)N(CCc1c(C)[nH]c2ccc(F)cc12)Cc1cccs1	D1 antag -38
CN(C)C(/C=C/Nc1ccccc1F)=C(C#N)C#N	D1 antag -33.9
COc1ccc(-n2nc(C(=O)Nc3cccc(Cl)c3)c3c4ccccc4n(C)c3c2=O)cc1Cl	D1 antag -32.5
